Only some compounds are listed: those with a hit (about 7.4% of all), similar ones and a draw of the others.
ELG1 genotox: induces genotoxicity in HEK293T cells with luciferase-tagged ELG1; HEK293T ELG1-luciferase reporter, luminescence, 16 h; Potency, µM (series often up to 46 µM), inactives show top-dose activity change, positive = activation, most hits filed as activators; 330,000 tested, 1.3% active; further: % of control where 0% means no effect; nearly all actives have a fitted effect of over 60% in size
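Luminescence read-out: rising ELG1-luciferase signal, reflecting elevated ELG1 protein under genetic stress, flags genotoxic compounds. Cells were treated for 16 hr at 37 °C before ONE-Glo detection.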
Rab9 prom act: activates the Rab9 promoter; Huh7 Rab9 promoter-luciferase reporter, luminescence, 24 h; Potency, µM (titrated, usually from 9.22 µM), for the others: at the highest dose activation, negative = inhibition, actives largely listed as activators; 320,000 tested, 2.8% active; further: % of control where 0% means no effect; nearly all actives have a fitted effect of over 60% in size
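Promoter activation is measured as luciferase luminescence in Huh7 cells stably transfected with a Rab9 promoter–luciferase construct, following 24 h compound exposure at 37 °C and 10 min reagent incubation at ambient temperature.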
NPC1 prom act: NPC1 promoter activation; 320,000 tested, 2.4% active; Huh7 NPC1 promoter luciferase reporter, 24 h; AID 485313; Potency, µM (titrated, usually from 9.22 µM), without a hit: top-dose activation, hits mostly activators; further: % of control where 0% means no effect; nearly all actives have a fitted effect of over 60% in size
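Compounds in DMSO were transferred onto Huh7 NPC1-luciferase reporter cells pre-incubated 2 h; after 24 h at 37 °C, Amplite reagent was dispensed and luminescence recorded 10 min later.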
FLuc modulator: inhibits or activates purified firefly luciferase, miR-21 counter-screen; 360,000 tested, 6.9% active; Potency, µM (series often up to 57.5 µM), for the others: top-dose activity change, negative = inhibition, actives largely listed as inhibitors; P08659; purified FLuc, Km substrates, luminescence inhibition; AID 588342;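 further: plate controls were vehicle for no effect and reference inhibitor for full effect; nearly all actives have a fitted effect of over 55% in size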
Target sequence (P08659 whole entry, looked up): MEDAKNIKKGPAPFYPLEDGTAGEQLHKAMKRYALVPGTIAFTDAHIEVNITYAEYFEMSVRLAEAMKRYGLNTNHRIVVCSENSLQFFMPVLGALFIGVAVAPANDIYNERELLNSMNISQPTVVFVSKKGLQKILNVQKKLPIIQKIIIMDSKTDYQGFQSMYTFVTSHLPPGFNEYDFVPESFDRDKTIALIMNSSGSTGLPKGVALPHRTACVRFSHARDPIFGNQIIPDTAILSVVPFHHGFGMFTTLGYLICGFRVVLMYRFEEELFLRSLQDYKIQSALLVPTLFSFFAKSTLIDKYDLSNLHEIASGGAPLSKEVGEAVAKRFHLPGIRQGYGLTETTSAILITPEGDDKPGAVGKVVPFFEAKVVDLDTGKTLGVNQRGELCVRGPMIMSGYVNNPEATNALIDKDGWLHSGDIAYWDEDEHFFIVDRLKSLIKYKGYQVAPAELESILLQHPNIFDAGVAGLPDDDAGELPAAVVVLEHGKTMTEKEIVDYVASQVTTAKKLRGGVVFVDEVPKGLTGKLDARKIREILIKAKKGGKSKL
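Biochemical qHTS of compounds, final roughly 60 µM downward over six points, against 10 nM purified firefly luciferase using Km concentrations of substrates (10 uM D-luciferin, 10 uM ATP) in Tris acetate pH 7.5 buffer; luminescence output.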
SMN2 splice enh: increases expression of the SMN2 splice variant; HEK293 SMN2-luciferase splicing reporter, luminescence, 30-36 h; Potency, µM (series often up to 46.1 µM), without a hit: at the highest dose activity change, positive = activation, most hits filed as activators; 210,000 tested, 2.8% active; further: % of control where 0% means no effect; nearly all actives have a fitted effect of over 55% in size
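HEK293 cells carry an SMN2 minigene-luciferase reporter in which exon 7 inclusion puts luciferase in frame. Cells were seeded at 2000 cells/well, attached for 10-12 hours, then exposed to compounds for 30-36 hours at 37C before ONE-Glo luminescence.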
* = called active by the depositor; ? = inconclusive; / = not tested or not shown; [ ] = another dose, or the depositor's remark. The call rests on the fitted dose curve; in most records, active means well fitted curve in the direction sought with a large enough effect; inconclusive means small, poorly fitted or top-dose-only effect, or another doubt; inactive means no such curve, though single readings can be large; an effect the other way counts as inactive or inconclusive. Potency means the concentration at half of the fitted maximal effect.

SMILES | ELG1 genotox | Rab9 prom act | NPC1 prom act | FLuc modulator | SMN2 splice enh
CCOc1ccc(-n2nc(CO)c(C(=O)NCc3cccnc3)n2)cc1 | / | / | / | ? | -29%
O=C(/C=C/Nc1ccc(Nc2ccccc2)cc1)c1cccs1 | ? | 2µM* | 4µM* | 4.3µM* | /
COCC(=O)N1CCC2(CC1)CN(c1ccccc1)C2 | / | / | / | / | -25%
Cc1cccc(NC(=O)N2C3CCCC2CC(NC(=O)C(C)(C)C)C3)c1 (stereo not given) | -17% | 1% | -1% | 4% | /
O=C(CN1C(=O)c2ccccc2S1(=O)=O)c1ccccc1Cl | -17% | ? | -18% | 3µM* | /
CCOC(=O)c1c(C)c(C(=O)Nc2ccc3c(c2)OCO3)c(C)n1C | 2% | 1% | 5% | -13% | -29%
COc1ccc(NC(=O)C#Cc2ccccc2)cc1 | ? | ? | 1.4µM* | 8.5µM* | /
COc1ccc(NC(=O)c2cccnc2SC)cc1S(=O)(=O)N1CCCCC1 | -1% | -1% | -1% | 0% | -13%
CCOc1ccc(NC(=O)CCC(=O)NNC(=O)c2ccco2)cc1 | -1% | -1% | -4% | -8% | -4%
CN(C(=O)c1cc2sccc2n1C)C1CCCCC1 | ? | 3.2µM* | 4µM* | 13µM* | 13µM*
CCCn1c(-c2ccc(F)cc2)nc2c(NC(C)CN(C)C)nc(C)nc21 (stereo not given) | / | / | / | / | -4%
NS(=O)(=O)c1cccc(NC(=O)c2cc3ccccc3o2)c1 | 8% | ? | ? | 2.1µM* | /
O=C(O)c1ccc(O)c(N2C(=O)Nc3ccccc3N2O)c1 | 3% | -13% | -2% | -1% | 30%
COc1ccc(S(=O)(=O)N2CCOC2CNC(=O)C(=O)NCCCN2CCOCC2)cc1 (stereo not given) | ? | 3% | 2% | 3% | /
CCOc1cc(S(=O)(=O)n2ccnc2)ccc1Cl | 2% | -4% | 0% | -16% | -2%
Cc1ccc(NC(=O)c2nc3nccc(C)n3n2)c(C)c1 | ? | ? | ? | ? | 11µM*
N#C/C(=C\c1cccnc1)c1nc2c(s1)CCCC2 | 16µM* | 4µM* | 3.5µM* | 12µM* | 13µM*
Oc1ccc(Br)cc1-c1cc(-c2ccccc2Cl)[nH]n1 | 0% | -8% | -4% | ? | /
CC1(C)S[C@@H]2[C@H](C(=O)O)N=C(Cc3ccccc3)N2[C@H]1C(=O)O | / | / | / | / | -15%[9.22 µM]
O=C(c1ccc(Cn2c(=S)[nH]c3ccc(N4CCOCC4)cc3c2=O)cc1)N1CCC(N2CCCCC2)CC1 | 9% | -12% | -4% | ? | 22%
Oc1nc(Nc2ccccc2)sc1/C=C1\C=Nc2ccccc21 | ? | 2.8µM* | 4µM* | 19µM* | /
COc1ccc(NC(=O)c2ccco2)cc1NC(=O)COc1ccc(Cl)cc1C | / | / | / | -5% | -12%
Cc1cc(C(=O)CSc2n[nH]c(-c3ccccc3F)n2)c(C)n1Cc1cccs1 | -5% | -5% | 0% | 17µM* | -8%
CC(C)NC(=O)CC(=O)Nc1ccc2nc3n(c(=O)c2c1)CCCCC3 | / | / | / | -17% | -9%
COc1ccc(-c2cc(C(=O)c3c(N)n(C)c(=O)n(C)c3=O)c3ccccc3n2)cc1 | ? | ? | ? | 0.38µM* | /
SMILES | ELG1 genotox | Rab9 prom act | NPC1 prom act | FLuc modulator | SMN2 splice enh
Cc1ccc(CSC(N)=Nc2ccccc2)cc1C | / | / | / | / | -13%[9.22 µM]
COc1ccc(CN=C2NN=C(c3ccccc3)CS2)cc1 | 13% | ? | 18% | 27µM* | ?
CS(=O)(=O)c1ccccc1C(=O)Nc1ccc(-c2nc3ccccc3o2)cc1 | 9% | ? | ? | 24µM* | /
COc1ccccc1C(=O)Nc1ccc2c(c1)CN(C(=O)CSC)CC2 | 9% | 9% | 0% | 24µM* | /
Cc1ccc(OCCN2C(=O)c3ccccc3C2=O)c([N+](=O)[O-])c1 | 7% | 26% | 14% | 21µM* | -25%
COc1cccc(Nc2nc3ccccc3nc2NS(=O)(=O)c2ccc(NC(C)=O)cc2)c1 | 16% | -5% | -3% | 24µM* | /
CCCc1nn(C)c(C(=O)Nc2ccc3ccccc3c2)c1Cl | ? | ? | ? | 11µM* | 14µM*
